Measurements from the supplement of paper PMC9262897, “Low-cost anti-mycobacterial drug discovery using engineered E. coli” (Nature Communications, 2022).
Counter-ions that a name gives are not always drawn. ± gives the standard deviation of the averaged measurements.

Columns and labels:
Experiment in all cases: growth (OD600 after 10 h); higher = more growth (less inhibition)
[1] = system: E. coli TESEC Alr+ wild-type control; conditions: compound 0.1 mM; raw OD600 reference: median of DMSO wells 0.241, cell-free background 0.041
Experimental: (§1)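 TESEC Mtb Alr E. coli, or the Alr+ wild-type control, in 384-well plates with Prestwick library compounds at 0.1 mM and 1% DMSO, across arabinose induction levels of 1E3 to 1E7 nM. Growth is read as OD600 after 10 h at 37 °C in triplicate biological replicates.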

E. coli TESEC Mtb Alr [2] = conditions: compound 0.1 mM
Experimental: as §1

E. coli TESEC Mtb Asd = conditions: compound 0.1 mM
Experimental: (§2)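 TESEC E. coli strains in which the native enzyme is deleted and replaced by arabinose-inducible Mtb Asd, DapB, CysH or TrpD, each grown in its selective medium. Strains were screened against the Prestwick library at 0.1 mM and 1% DMSO in 384-well format at low and high arabinose induction. Growth is read as OD600 after 10 h in triplicate.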

E. coli TESEC Mtb DapB = conditions: compound 0.1 mM
Experimental: as §2

[3] = system: E. coli TESEC Alr+ wild-type control; conditions: compound 0.1 mM; raw OD600 reference: median of DMSO wells 0.49, cell-free background 0.052
Experimental: (§3)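 TESEC Mtb Alr E. coli (ΔaraC ΔtolC ΔentC Δalr ΔdadX, arabinose-inducible Mtb Alr) or the Alr+ wild-type control strain, grown in defined M9-fructose medium without D-alanine in 96-well plates with Prestwick library compounds at 0.1 mM and 1% DMSO. Low Alr induction is 0.1 µM arabinose and high induction is 10 mM arabinose.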

E. coli TESEC Mtb Alr [4] = conditions: compound 0.1 mM; remark: listed apart in the source
Experimental: as §3

[5] = arabinose 1000 nM, raw OD600 reference: median of DMSO wells 0.294, cell-free background 0.041
[6] = arabinose 10000 nM, raw OD600 reference: median of DMSO wells 0.264, cell-free background 0.041
[7] = arabinose 100000 nM, raw OD600 reference: median of DMSO wells 0.201, cell-free background 0.041
[8] = arabinose 1000000 nM, raw OD600 reference: median of DMSO wells 0.193, cell-free background 0.041
[9] = arabinose 10000000 nM, raw OD600 reference: median of DMSO wells 0.146, cell-free background 0.041
[10] = arabinose induction (level): High, raw OD600 reference: median of DMSO wells 0.331, cell-free background 0.041
[11] = arabinose induction (level): Low, raw OD600 reference: median of DMSO wells 0.417, cell-free background 0.041
[12] = arabinose induction (level): High, raw OD600 reference: median of DMSO wells […], cell-free background 0.041
[13] = arabinose induction (level): Low, raw OD600 reference: median of DMSO wells 0.227, cell-free background 0.041
[14] = arabinose 100 nM, raw OD600 reference: median of DMSO wells 0.413, cell-free background 0.052
[15] = arabinose 10000000 nM, raw OD600 reference: median of DMSO wells […], cell-free background 0.052

| SMILES | growth [1] | growth (E. coli TESEC Mtb Alr [2]; [5]) | growth (E. coli TESEC Mtb Alr [2]; [6]) | growth (E. coli TESEC Mtb Alr [2]; [7]) | growth (E. coli TESEC Mtb Alr [2]; [8]) | growth (E. coli TESEC Mtb Alr [2]; [9]) | growth (E. coli TESEC Mtb Asd; [10]) | growth (E. coli TESEC Mtb Asd; [11]) | growth (E. coli TESEC Mtb DapB; [12]) | growth (E. coli TESEC Mtb DapB; [13]) | growth [3] | growth (E. coli TESEC Mtb Alr [4]; [14]) | growth (E. coli TESEC Mtb Alr [4]; [15]) |
| --- | --- | --- | --- | --- | --- | --- | --- | --- | --- | --- | --- | --- | --- |
| COc1cc(C)c(/C=C/C(C)=C/C=C/C(C)=C/C(=O)O)c(C)c1C [Acitretin] | 0.227 ± 0.0077 | 0.276 ± 0.0084 | 0.127 ± 0.0023 | 0.228 ± 0.03 | 0.06247 ± 0.00031 | 0.162 ± 0.0072 | 0.137 ± 0.015 | 0.145 ± 0.0072 | 0.153 ± 0.0019 | 0.1772 ± 0.00061 | 0.34 ± 0.0082 | 0.369 ± 0.0094 | 0.199 ± 0.02 |
| C[n+]1ccccc1/C=N/O [Pralidoxime chloride] | 0.253 ± 0.0089 | 0.318 ± 0.018 | 0.256 ± 0.013 | 0.202 ± 0.015 | 0.177 ± 0.0021 | 0.156 ± 0.007 | 0.476 ± 0.013 | 0.455 ± 0.046 | 0.223 ± 0.011 | 0.284 ± 0.0069 | 0.605 ± 0.018 | 0.407 ± 0.018 | 0.323 ± 0.015 |
| COc1ncnc(NS(=O)(=O)c2ccc(N)cc2)c1OC [Sulfadoxine] | 0.2282 ± 0.0012 | 0.28 ± 0.0075 | 0.251 ± 0.0051 | 0.192 ± 0.021 | 0.174 ± 0.007 | 0.14 ± 0.0077 | 0.306 ± 0.058 | 0.382 ± 0.062 | 0.195 ± 0.0074 | 0.237 ± 0.0097 | 0.594 ± 0.022 | 0.4331 ± 0.0033 | 0.306 ± 0.007 |
| CCN(CC)CCOC(=O)C1(c2ccc([N+](=O)[O-])cc2)CCCC1 [Nitrocaramiphen hydrochloride] | 0.235 ± 0.015 | 0.281 ± 0.0086 | 0.253 ± 0.0047 | 0.148 ± 0.0071 | 0.147 ± 0.0043 | 0.137 ± 0.0018 | 0.205 ± 0.059 | 0.426 ± 0.0056 | 0.161 ± 0.01 | 0.18 ± 0.017 | 0.488 ± 0.054 | 0.412 ± 0.017 | 0.324 ± 0.03 |
| O=C(O)Cc1cc(I)c(Oc2ccc(O)c(I)c2)c(I)c1 [Tiratricol, 3,3',5-triiodothyroacetic acid] | 0.0409 ± 0.00083 | 0.0428 ± 0.0019 | 0.04123 ± 0.00021 | 0.0442 ± 0.0023 | 0.0408 ± 0.00017 | 0.0558 ± 0.002 | 0.057 ± 0.0056 | 0.06 ± 0.0072 | 0.0676 ± 0.0044 | 0.108 ± 0.09 | 0.0593 ± 0.0022 | 0.167 ± 0.087 | 0.05437 ± 0.00015 |
| NCCCC(O)(P(=O)(O)O)P(=O)(O)O [Alendronate sodium] | 0.259 ± 0.0047 | 0.305 ± 0.013 | 0.265 ± 0.007 | 0.24 ± 0.033 | 0.178 ± 0.0032 | 0.162 ± 0.0058 | 0.343 ± 0.043 | 0.414 ± 0.04 | 0.214 ± 0.022 | 0.227 ± 0.019 | 0.514 ± 0.051 | 0.422 ± 0.012 | 0.204 ± 0.023 |
| CCC(Cc1c(I)cc(I)c(N)c1I)C(=O)O (stereo not drawn) [Iopanoic acid] | 0.0835 ± 0.0044 | 0.0987 ± 0.0055 | 0.0635 ± 0.0046 | 0.097 ± 0.003 | 0.0566 ± 0.001 | 0.0777 ± 0.0027 | 0.114 ± 0.0023 | 0.0943 ± 0.0055 | 0.148 ± 0.005 | 0.177 ± 0.005 | 0.263 ± 0.0034 | 0.339 ± 0.018 | 0.0809 ± 0.0061 |
| NC(=O)N1c2ccccc2C=Cc2ccccc21 [Carbamazepine] | 0.241 ± 0.0068 | 0.281 ± 0.0037 | 0.239 ± 0.0011 | 0.182 ± 0.032 | 0.173 ± 0.0066 | 0.142 ± 0.00057 | 0.36 ± 0.013 | 0.35 ± 0.059 | 0.194 ± 0.018 | 0.237 ± 0.046 | 0.491 ± 0.0058 | 0.405 ± 0.0088 | 0.272 ± 0.12 |
| CCN1CCN(C(=O)N[C@@H](C(=O)N[C@@H]2C(=O)N3C(C(=O)O)=C(CSc4nnnn4C)CS[C@H]23)c2ccc(O)cc2)C(=O)C1=O [Cefoperazone dihydrate] | 0.2999 ± 0.0024 | 0.321 ± 0.0082 | 0.221 ± 0.0032 | 0.3 ± 0.0043 | 0.182 ± 0.0037 | 0.1843 ± 0.0004 | 0.413 ± 0.016 | 0.417 ± 0.087 | 0.201 ± 0.0085 | 0.239 ± 0.042 | 0.512 ± 0.039 | 0.221 ± 0.078 | 0.341 ± 0.025 |
| CCN(CC)CCOC(=O)C(c1ccccc1)C1CCCCC1 (stereo not drawn) [Drofenine hydrochloride] | 0.149 ± 0.0031 | 0.203 ± 0.017 | 0.218 ± 0.0035 | 0.16 ± 0.0022 | 0.0678 ± 0.00092 | 0.1432 ± 0.00046 | 0.119 ± 0.0039 | 0.271 ± 0.017 | 0.156 ± 0.0038 | 0.179 ± 0.014 | 0.428 ± 0.026 | 0.407 ± 0.019 | 0.168 ± 0.058 |
| COc1ccc(-c2cc(=O)c3c(O)cc(O[C@@H]4O[C@H](CO[C@@H]5O[C@@H](C)[C@H](O)[C@@H](O)[C@H]5O)[C@@H](O)[C@H](O)[C@H]4O)cc3o2)cc1O [Diosmin] | 0.296 ± 0.0078 | 0.334 ± 0.01 | 0.277 ± 0.0034 | 0.248 ± 0.011 | 0.192 ± 0.013 | 0.1645 ± 0.00064 | 0.421 ± 0.085 | 0.358 ± 0.04 | 0.225 ± 0.016 | 0.243 ± 0.017 | 0.578 ± 0.14 | 0.437 ± 0.026 | 0.426 ± 0.065 |
| CC(CN(C)C)CN1c2ccccc2Sc2ccccc21 (stereo not drawn) [Trimeprazine tartrate] | 0.184 ± 0.019 | 0.221 ± 0.019 | 0.255 ± 0.0092 | 0.189 ± 0.012 | 0.129 ± 0.0014 | 0.168 ± 0.0079 | 0.175 ± 0.028 | 0.323 ± 0.07 | 0.192 ± 0.0094 | 0.231 ± 0.019 | 0.526 ± 0.013 | 0.392 ± 0.0092 | 0.298 ± 0.018 |
| Nc1ccc(S(=O)(=O)Nc2ccnn2-c2ccccc2)cc1 [Sulfaphenazole] | 0.231 ± 0.0032 | 0.236 ± 0.0082 | 0.1522 ± 0.0011 | 0.197 ± 0.031 | 0.0993 ± 0.0064 | 0.149 ± 0.0051 | 0.335 ± 0.033 | 0.354 ± 0.0096 | 0.163 ± 0.016 | 0.174 ± 0.03 | 0.484 ± 0.04 | 0.429 ± 0.0073 | 0.233 ± 0.15 |
| CNCC(O)c1ccc(OC(=O)C(C)(C)C)c(OC(=O)C(C)(C)C)c1 (stereo not drawn) [Dipivefrin hydrochloride] | 0.171 ± 0.01 | 0.239 ± 0.018 | 0.255 ± 0.011 | 0.164 ± 0.016 | 0.0939 ± 0.0013 | 0.142 ± 0.004 | 0.174 ± 0.029 | 0.269 ± 0.048 | 0.188 ± 0.023 | 0.167 ± 0.0099 | 0.394 ± 0.018 | 0.391 ± 0.022 | 0.19 ± 0.014 |
| O=C(O)c1cc(-c2ccc(F)cc2F)ccc1O [Diflunisal] | 0.128 ± 0.0035 | 0.151 ± 0.018 | 0.105 ± 0.0038 | 0.119 ± 0.003 | 0.086 ± 0.0022 | 0.112 ± 0.0029 | 0.218 ± 0.059 | 0.139 ± 0.0027 | 0.172 ± 0.0032 | 0.17 ± 0.0045 | 0.279 ± 0.0091 | 0.248 ± 0.052 | 0.136 ± 0.006 |
| Nc1ncnc2c1ncn2C1OC(COP(=O)(O)O)C(O)C1O (stereo not drawn) [Adenosine 5'-monophosphate monohydrate] | 0.26 ± 0.015 | 0.32 ± 0.013 | 0.2658 ± 0.0011 | 0.237 ± 0.021 | 0.175 ± 0.0094 | 0.15 ± 0.0046 | 0.276 ± 0.078 | 0.336 ± 0.058 | 0.214 ± 0.0055 | 0.25 ± 0.071 | 0.569 ± 0.09 | 0.374 ± 0.033 | 0.363 ± 0.013 |
